Yp Topo-I inh: blocks Yersinia pestis topoisomerase I activity; Y. pestis Topo-I cleavage product accumulation, plate reader; activity, % at 10 µM; 360,000 tested, 0.064% active; in the data active = activity above about 50%, passing the limit was not always enough; inconclusive = no clear call, values can overlap the other calls
Vc quorum ag-1: inducers of Vibrio cholerae quorum light production without autoinducers; 350,000 tested, 0.16% active; AID 588436; activation, % at 18.7 µM; V. cholerae BH1578 lux reporter, luminescence, 6 h; in the data active = activation mostly above about 9.7%, no sharp cut-off; inconclusive = no clear call, values can overlap the other calls; inactive = mostly below about 3.7%
Mtb hypoxia rep: inhibitors of hypoxia-regulated fluorescent reporter in Mycobacterium tuberculosis; M. tuberculosis hypoxia-regulated fluorescent reporter, fluorescence; fluorescence inhibition, % (concentration not given with the values); 300,000 tested, 0.1% active; in the data active = fluorescence inhibition mostly above about 23%, no sharp cut-off; inactive = mostly below about 17%
Vc quorum ag-2: induces V. cholerae light production without autoinducers | shares compounds with Vc quorum ag-1 | V. cholerae BH1578 lux reporter, luminescence, 6 h | activation, % at 50 µM | 620 tested, under 10 active | AID 602243; call rule not given here
HeLa 24h tox: cytotoxicity in HeLa cells at 24 hours. shares compounds with Vc quorum ag-1. HeLa viability, CellTiter-Glo ATP luminescence. activity change, negative = cytotoxicity, % at 35 µM. 25 tested, under 10 active. AID 624140;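 active = signal drop with fitted half-maximal concentration at or below twice the highest valid dose; inconclusive = flat curve with 30 to 70% loss, or poor fit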
An asterisk follows results filed as active; i = inactive; ? = inconclusive; / = no result shown; + = active, no number. Sampled rows, rich in hits. Any-hit rate of the full collection: about 0.29%.

SMILES	Yp Topo-I inh	Vc quorum ag-1	Mtb hypoxia rep	Vc quorum ag-2	others
Cc1ccc(Cn2c(NN=Cc3ccncc3)nc3c2c(=O)n(C)c(=O)n3C)cc1	/	/	-8	/
Cc1sc(N)nc1-c1ccc(Oc2ccccc2)cc1	-6	46*	-10	66
O=C(NCc1ccccn1)c1ccc(CS(=O)(=O)Cc2ccc(Cl)cc2)o1	0	15*	4	0
CC1(C)CC(=O)C=C(NCC(=O)O)C1	2	-5	5	/
O=C(O)CSc1nnc(SCc2cccc3ccccc23)s1	1	0	4	/
O=C(COC(=O)c1ccc([N+](=O)[O-])o1)Nc1ccc(N2CCOCC2)cc1	4	i	/	/
CCCOc1cc(C)c(S(=O)(=O)NCCOC)cc1C	11	14	4	0
CC(C#N)On1c(SC(C)C#N)nc2ccccc2c1=O (configuration not stated)	0	12	2	1
CCOC(=O)Cn1nc(C)n(-c2ccc(C(C)C)cc2)c1=O	6	14	7	0
CC(C)(C)NC(=O)CSc1nc2cc(S(=O)(=O)N3CCCCC3)ccc2o1	-1	-1	-5	/
O=c1c2cn(Cc3ccccc3)c3ccccc3c-2nn1Cc1ccc(F)cc1Cl	10	i	5	/
CCOC1OC(C(=O)O)=CC(C2CCCCC2)C1CCCO (configuration not stated)	/	/	-9	/
O=C(COc1cccc(Cl)c1)Nc1ccccc1N1CCCCC1	7	19	14	0
O=C(Nc1nccs1)c1ncc(Cl)c(Cl)c1Cl	1	i	-1	/
C=CCC(CC(=O)NCCO)C(=O)NCC(OC(=O)C(CC=C)CC(=O)OC(C)(C)C)c1ccccc1 (configuration not stated)	/	/	12	/
Clc1ccc(COn2c(-c3ccc(Cl)cc3)nc3ccccc32)cc1	27	2	5	/
Cc1ccc(C)c(C(=O)CN2C(=O)NC3(CCCCCC3)C2=O)c1	3	12	-1	0
COCCSc1ccccc1C(=O)Nc1nnc(COC)s1	5	12	-1	0
O=C(CCl)NCC1CCCO1 (configuration not stated)	1	-1	19	/
COc1cc(NC(=O)Nc2cccc(Cl)c2)c(OC)cc1NC(=O)CN1CCCCC1	-29	12	11	0
CCOc1ccc(CCNC(=O)COC(=O)Cc2ccc(F)cc2)cc1OCC	18	14	9	3
CCc1ccc(Nc2nc(N)nc(CSc3nnnn3-c3ccccc3)n2)cc1	53*	i	/	/
CCOc1ccccc1N(CC(=O)Nc1ccc2c(c1)OCO2)S(C)(=O)=O	6	0	5	/
O=C(Nc1nnc(-c2ccc3c(c2)OCCO3)o1)C1CCCCC1	2	/	12	/	HeLa 24h tox=-13
CCOc1ccc(Nc2ccc3nonc3c2[N+](=O)[O-])cc1	-5	+	8	i	HeLa 24h tox=17
SMILES	Yp Topo-I inh	Vc quorum ag-1	Mtb hypoxia rep	Vc quorum ag-2	others
CC(C)Oc1ccc(CNC(=O)Cn2c(=O)c3cccn3c3cccnc32)cc1	18	0	10	/
CC(=NNC(=O)c1sc(NS(=O)(=O)c2ccccc2)nc1C)c1ccc(F)cc1	/	/	6	/
CCCC(=O)NC(c1cccs1)c1cc([N+](=O)[O-])c2cccnc2c1O (configuration not stated)	3	0	15	/
CCOC(=O)C1CCCc2c1[nH]c1c(C(=O)O)cccc21 (configuration not stated)	9	12	8	1
Cc1cccc(NC(=O)CSc2nc(=O)n(CCN3CCOCC3)c3c2CCCC3)c1C	5	2	2	0
O=C(NN=Cc1cccc(Oc2ccccc2)c1)c1cc[n+]([O-])cc1	/	/	-4	/
CCN(CC)S(=O)(=O)c1cccc(-c2n[nH]c(=S)n2N=Cc2ccc(Br)cc2)c1	/	/	2	/
CN(C(=O)c1cc(COc2c(F)cccc2F)on1)C1CCOC1 (configuration not stated)	6	0	-1	/
Cc1cc(NC(=O)C(C)SCC(=O)N(C)CC(=O)Nc2ccccc2C(F)(F)F)no1 (configuration not stated)	1	i	2	/
CCOC(=O)c1cnc(SCC(=O)OCC(=O)NC2CCS(=O)(=O)C2)nc1N (configuration not stated)	-9	32*	0	1
C[C@@H]1CN([C@@H](C)CO)C(=O)CCCn2nncc2CO[C@@H]1CN(C)C(=O)Nc1ccc2c(c1)OCO2	-3	-1	/	/
CCCCCC(=NO)c1c[nH]c2ccccc12	/	/	5	/
Cc1nnc(NCc2ccncc2)c2ccccc12	8	0	-20	/
COc1ccc(-c2cccc(NC(=O)c3ccc4c(c3)OCO4)c2)nn1	-1	i	2	/
COc1cc(OC)c(OC)cc1/C=C1/C(=O)N=C(N)N1C	-2	i	-1	/
CC(C)C(=O)Nc1ccc(COc2ccccc2CN(Cc2ccccc2)C(=O)OC(C)(C)C)cc1	26	i	/	/
COc1ccc(OC)c(NC(=O)COC(=O)c2cc3c(s2)CCC3)c1	18	22	-1	2
COc1ccc2[nH]c(C(=O)NCc3ccccc3)cc2c1	-10	0	10	/
O=C(CP(=O)(c1ccccc1)c1ccccc1)NN=Cc1cc(Br)cc(Br)c1O	/	/	2	/
COc1ccc(NC(=S)NCCc2ccccc2)c(C)c1	10	i	-9	/
CC12CCC(CC1=NOC(=O)c1c(F)cccc1F)C2(C)C (configuration not stated)	/	/	11	/
O=C(O)CC1(CC(=O)Nc2nccs2)CCCCC1	-3	i	/	/
CC(C)n1cc(CN2CCC(Oc3ccc(C(=O)N4CCCC4)cc3)CC2)cn1	-13	0	2	/
Cc1ccc(-n2nc(C)c(=O)c(-c3ccccc3)c2NC(=O)c2cccs2)cc1	-2	-1	3	/
Oc1ccc(C=NNc2cc(N3CCOCC3)nc(N3CCOCC3)n2)cc1	/	/	0	/
SMILES	Yp Topo-I inh	Vc quorum ag-1	Mtb hypoxia rep	Vc quorum ag-2	others
Clc1cc(Cl)cc(CSc2nnc(-c3sccc3-n3cccc3)o2)c1	9	i	/	/
CC(=O)c1c(CC(=O)O)[nH]n(-c2nc3ccccc3s2)c1=O	-2	-3	6	/
CCCOc1ccc(-c2c(C(=O)NN=C(C)COc3ccccc3)nnn2-c2nonc2N)cc1	/	/	6	/
COc1ccc2c3c(cccc13)C(=O)N(O)C2=O	1	-1	5	/
Cc1ccc(C(=O)N(Cc2nc(-c3ccc(C)cc3)no2)C(C)C)cc1	25	0	/	/
CC1(C(=O)NS(=O)(=O)c2ccccc2Cl)CCN1C(=O)c1ccco1 (configuration not stated)	3	i	/	/
Nc1nc(N)nc(-c2ccc(Oc3ccccc3)cc2)n1	8	i	8	/
